Experimental data: PMC7862700, “An all-to-all approach to the identification of sequence-specific readers for epigenetic DNA modifications on cytosine”

What was measured:
Assay in all cases: DAPPL (digital affinity profiling via proximity ligation, sequencing); 10 mM Tris-HCl pH 7.5, 50 mM NaCl, 1 mM DTT, 4% glycerol, room temperature, 30 min; GST-TFs on glutathione beads, 16-mer random dsDNA library, 0.1% formaldehyde crosslink after washing; high values mean tight binding
Details in all cases: protein: recombinant; tags: N-terminal GST; dsDNA, one strand shown
FLI1 = biological target: T1, FLI1 (Homo sapiens, UniProt Q01543 1-452)
T1 sequence: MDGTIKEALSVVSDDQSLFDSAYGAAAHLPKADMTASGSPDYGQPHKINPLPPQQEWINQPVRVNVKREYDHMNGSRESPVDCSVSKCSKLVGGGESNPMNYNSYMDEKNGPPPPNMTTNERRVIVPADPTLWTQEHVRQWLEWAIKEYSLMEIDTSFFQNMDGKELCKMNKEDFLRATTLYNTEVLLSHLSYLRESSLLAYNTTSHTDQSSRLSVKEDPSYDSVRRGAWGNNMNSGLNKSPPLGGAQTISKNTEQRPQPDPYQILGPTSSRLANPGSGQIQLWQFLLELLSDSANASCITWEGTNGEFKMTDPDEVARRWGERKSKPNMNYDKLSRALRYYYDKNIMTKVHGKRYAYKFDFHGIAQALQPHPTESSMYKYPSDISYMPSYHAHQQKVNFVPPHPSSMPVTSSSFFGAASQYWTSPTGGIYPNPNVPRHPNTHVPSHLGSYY
Summary of the method: (§1)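 The binding signal reported is, for every hexamer, its read frequency for a factor over its read frequency for the tag-only sample. Reads came from pools of yeast-expressed, GST-fused human transcription factors on glutathione beads, barcoded with DNA and mixed with that sample, which were incubated with 200 nmole of a random double-stranded 16-mer DNA library in Tris/NaCl/DTT/glycerol buffer at room temperature for 30 min. After washing, the pools were crosslinked with 0.1% formaldehyde, proximity-ligated with BsaI/T4 ligase for 1 h at 37 °C, PCR-amplified and sequenced on an Illumina NextSeq500.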

ELK1 = biological target: T2, ELK1 (Homo sapiens, UniProt P19419 1-428)
T2 sequence: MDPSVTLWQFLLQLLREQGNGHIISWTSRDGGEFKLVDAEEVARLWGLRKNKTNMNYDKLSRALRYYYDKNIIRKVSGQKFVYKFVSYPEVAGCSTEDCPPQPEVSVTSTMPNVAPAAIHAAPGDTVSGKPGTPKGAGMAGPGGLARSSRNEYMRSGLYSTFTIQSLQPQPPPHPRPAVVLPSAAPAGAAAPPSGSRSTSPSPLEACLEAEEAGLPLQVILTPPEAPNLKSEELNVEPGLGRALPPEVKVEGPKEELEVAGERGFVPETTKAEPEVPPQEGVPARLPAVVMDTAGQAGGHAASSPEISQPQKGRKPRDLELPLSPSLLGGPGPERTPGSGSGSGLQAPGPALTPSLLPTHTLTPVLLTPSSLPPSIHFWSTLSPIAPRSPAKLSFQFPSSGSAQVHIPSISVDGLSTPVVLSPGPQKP
Summary of the method: as §1

GABPA = biological target: T3, GABPA (Homo sapiens, UniProt Q06546 1-454)
T3 sequence: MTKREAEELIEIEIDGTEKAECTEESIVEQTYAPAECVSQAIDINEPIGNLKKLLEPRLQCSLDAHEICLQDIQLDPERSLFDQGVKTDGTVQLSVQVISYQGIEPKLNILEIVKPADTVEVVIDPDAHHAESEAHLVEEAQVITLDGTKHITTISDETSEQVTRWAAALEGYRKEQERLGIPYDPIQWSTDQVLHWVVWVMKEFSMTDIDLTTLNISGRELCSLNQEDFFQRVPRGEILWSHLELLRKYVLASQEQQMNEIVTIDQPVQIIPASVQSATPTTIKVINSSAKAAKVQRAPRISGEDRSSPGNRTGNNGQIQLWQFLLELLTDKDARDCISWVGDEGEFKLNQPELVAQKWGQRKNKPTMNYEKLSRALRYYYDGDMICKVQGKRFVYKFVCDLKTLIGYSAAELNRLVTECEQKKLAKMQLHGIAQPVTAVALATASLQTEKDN
Summary of the method: as §1

ERG = biological target: T4, ERG (Homo sapiens, UniProt P11308 1-479)
T4 sequence: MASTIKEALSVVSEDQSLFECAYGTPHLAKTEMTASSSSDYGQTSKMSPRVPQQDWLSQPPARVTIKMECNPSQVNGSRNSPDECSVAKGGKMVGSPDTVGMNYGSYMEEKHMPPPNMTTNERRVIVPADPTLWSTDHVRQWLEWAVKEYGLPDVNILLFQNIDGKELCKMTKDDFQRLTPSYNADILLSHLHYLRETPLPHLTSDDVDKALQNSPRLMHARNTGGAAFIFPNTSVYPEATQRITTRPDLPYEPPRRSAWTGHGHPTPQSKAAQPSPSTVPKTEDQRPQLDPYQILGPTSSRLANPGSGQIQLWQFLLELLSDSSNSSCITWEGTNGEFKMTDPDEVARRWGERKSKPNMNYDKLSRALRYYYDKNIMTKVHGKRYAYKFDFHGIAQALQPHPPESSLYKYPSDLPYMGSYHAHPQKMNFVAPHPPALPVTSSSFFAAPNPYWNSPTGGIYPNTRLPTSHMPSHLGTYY
Summary of the method: as §1

ELF1 = ELF1 (Homo sapiens, UniProt P32519 1-619)
ELF1, sequence (P32519 whole entry): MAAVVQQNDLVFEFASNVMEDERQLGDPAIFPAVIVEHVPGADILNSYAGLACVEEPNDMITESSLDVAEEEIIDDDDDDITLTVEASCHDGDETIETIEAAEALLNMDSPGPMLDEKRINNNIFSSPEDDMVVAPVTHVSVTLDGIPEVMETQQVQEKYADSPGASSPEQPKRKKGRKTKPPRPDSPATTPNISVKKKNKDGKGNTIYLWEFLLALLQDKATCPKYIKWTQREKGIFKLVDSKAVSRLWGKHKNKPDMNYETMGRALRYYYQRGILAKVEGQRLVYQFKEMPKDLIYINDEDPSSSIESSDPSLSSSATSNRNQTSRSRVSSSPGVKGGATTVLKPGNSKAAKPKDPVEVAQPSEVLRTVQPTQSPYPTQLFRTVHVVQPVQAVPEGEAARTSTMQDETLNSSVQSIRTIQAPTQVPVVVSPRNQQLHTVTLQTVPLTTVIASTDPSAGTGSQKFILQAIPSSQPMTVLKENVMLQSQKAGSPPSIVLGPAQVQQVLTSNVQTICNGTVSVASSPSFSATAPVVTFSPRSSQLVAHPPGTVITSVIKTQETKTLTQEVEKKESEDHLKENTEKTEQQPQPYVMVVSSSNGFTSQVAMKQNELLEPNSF
Summary of the method: as §1

EHF = biological target: T5, EHF (Homo sapiens, UniProt Q9NZC4 1-300)
T5 sequence: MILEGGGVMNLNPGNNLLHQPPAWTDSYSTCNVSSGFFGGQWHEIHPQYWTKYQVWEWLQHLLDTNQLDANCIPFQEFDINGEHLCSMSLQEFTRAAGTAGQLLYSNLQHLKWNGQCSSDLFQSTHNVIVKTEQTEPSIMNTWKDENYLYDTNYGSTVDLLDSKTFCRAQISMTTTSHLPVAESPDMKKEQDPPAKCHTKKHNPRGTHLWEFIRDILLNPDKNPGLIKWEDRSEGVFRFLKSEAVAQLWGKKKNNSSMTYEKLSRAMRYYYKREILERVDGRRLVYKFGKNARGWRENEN
Summary of the method: as §1

SPI1 = SPI1 (Homo sapiens, UniProt P17947 1-270)
Summary of the method: as §1

SPIB = SPIB (Homo sapiens, UniProt Q01892 1-262)
SPIB, sequence (Q01892 whole entry): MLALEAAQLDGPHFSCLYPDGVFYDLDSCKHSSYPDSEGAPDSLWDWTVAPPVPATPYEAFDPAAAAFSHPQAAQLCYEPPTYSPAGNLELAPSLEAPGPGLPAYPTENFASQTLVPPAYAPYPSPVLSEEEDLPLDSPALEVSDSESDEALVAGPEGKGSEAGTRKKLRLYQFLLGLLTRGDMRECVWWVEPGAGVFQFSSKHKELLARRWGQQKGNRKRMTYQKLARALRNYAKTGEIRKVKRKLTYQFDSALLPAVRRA
Summary of the method: as §1

ELK3 = biological target: T6, ELK3 (Homo sapiens, UniProt P41970 1-407)
T6 sequence: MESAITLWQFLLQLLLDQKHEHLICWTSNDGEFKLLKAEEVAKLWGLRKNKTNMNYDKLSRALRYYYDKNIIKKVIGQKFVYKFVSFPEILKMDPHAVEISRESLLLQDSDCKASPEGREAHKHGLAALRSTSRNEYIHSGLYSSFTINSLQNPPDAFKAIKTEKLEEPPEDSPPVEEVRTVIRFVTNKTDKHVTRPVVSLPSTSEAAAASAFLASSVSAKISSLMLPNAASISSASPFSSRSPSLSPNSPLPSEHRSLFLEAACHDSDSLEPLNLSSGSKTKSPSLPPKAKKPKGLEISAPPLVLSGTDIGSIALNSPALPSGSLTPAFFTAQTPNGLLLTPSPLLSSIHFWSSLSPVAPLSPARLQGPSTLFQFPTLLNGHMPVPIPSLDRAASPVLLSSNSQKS
Summary of the method: as §1

## CTGATA
FLI1
  binding signal: 1.15 fold enrichment (6-mer frequency, TF over GST control)
ELK1
  binding signal: 1.17 fold enrichment (6-mer frequency, TF over GST control)
GABPA
  binding signal: 1.27 fold enrichment (6-mer frequency, TF over GST control)
ERG
  binding signal: 1.1 fold enrichment (6-mer frequency, TF over GST control)
ELF1
  binding signal: 1.21 fold enrichment (6-mer frequency, TF over GST control)
EHF
  binding signal: 1.26 fold enrichment (6-mer frequency, TF over GST control)
SPI1
  binding signal: 1.28 fold enrichment (6-mer frequency, TF over GST control)
SPIB
  binding signal: 1.32 fold enrichment (6-mer frequency, TF over GST control)
ELK3
  binding signal: 1.24 fold enrichment (6-mer frequency, TF over GST control)

## CAATAC
FLI1
  binding signal: 1.25 fold enrichment (6-mer frequency, TF over GST control)
ELK1
  binding signal: 1.29 fold enrichment (6-mer frequency, TF over GST control)
GABPA
  binding signal: 1.23 fold enrichment (6-mer frequency, TF over GST control)
ERG
  binding signal: 1.23 fold enrichment (6-mer frequency, TF over GST control)
ELF1
  binding signal: 1.24 fold enrichment (6-mer frequency, TF over GST control)
EHF
  binding signal: 1.2 fold enrichment (6-mer frequency, TF over GST control)
SPI1
  binding signal: 1.25 fold enrichment (6-mer frequency, TF over GST control)
SPIB
  binding signal: 1.17 fold enrichment (6-mer frequency, TF over GST control)
ELK3
  binding signal: 1.28 fold enrichment (6-mer frequency, TF over GST control)

## ACTGAT
FLI1
  binding signal: 1.22 fold enrichment (6-mer frequency, TF over GST control)
ELK1
  binding signal: 1.31 fold enrichment (6-mer frequency, TF over GST control)
GABPA
  binding signal: 1.27 fold enrichment (6-mer frequency, TF over GST control)
ERG
  binding signal: 1.3 fold enrichment (6-mer frequency, TF over GST control)
ELF1
  binding signal: 1.28 fold enrichment (6-mer frequency, TF over GST control)
EHF
  binding signal: 1.27 fold enrichment (6-mer frequency, TF over GST control)
SPI1
  binding signal: 1.31 fold enrichment (6-mer frequency, TF over GST control)
SPIB
  binding signal: 1.19 fold enrichment (6-mer frequency, TF over GST control)
ELK3
  binding signal: 1.26 fold enrichment (6-mer frequency, TF over GST control)

## CAATAA
FLI1
  binding signal: 1.12 fold enrichment (6-mer frequency, TF over GST control)
ELK1
  binding signal: 1.07 fold enrichment (6-mer frequency, TF over GST control)
GABPA
  binding signal: 1.25 fold enrichment (6-mer frequency, TF over GST control)
ERG
  binding signal: 1.13 fold enrichment (6-mer frequency, TF over GST control)
ELF1
  binding signal: 1.13 fold enrichment (6-mer frequency, TF over GST control)
EHF
  binding signal: 1.15 fold enrichment (6-mer frequency, TF over GST control)
SPI1
  binding signal: 1.14 fold enrichment (6-mer frequency, TF over GST control)
SPIB
  binding signal: 1.11 fold enrichment (6-mer frequency, TF over GST control)
ELK3
  binding signal: 1.2 fold enrichment (6-mer frequency, TF over GST control)

## TTCTAC
FLI1
  binding signal: 1.39 fold enrichment (6-mer frequency, TF over GST control)
ELK1
  binding signal: 1.43 fold enrichment (6-mer frequency, TF over GST control)
GABPA
  binding signal: 1.59 fold enrichment (6-mer frequency, TF over GST control)
ERG
  binding signal: 1.53 fold enrichment (6-mer frequency, TF over GST control)
ELF1
  binding signal: 1.55 fold enrichment (6-mer frequency, TF over GST control)
EHF
  binding signal: 1.49 fold enrichment (6-mer frequency, TF over GST control)
SPI1
  binding signal: 1.46 fold enrichment (6-mer frequency, TF over GST control)
SPIB
  binding signal: 1.6 fold enrichment (6-mer frequency, TF over GST control)
ELK3
  binding signal: 1.44 fold enrichment (6-mer frequency, TF over GST control)

## TAACCT
FLI1
  binding signal: 1.2 fold enrichment (6-mer frequency, TF over GST control)
ELK1
  binding signal: 1.32 fold enrichment (6-mer frequency, TF over GST control)
GABPA
  binding signal: 1.35 fold enrichment (6-mer frequency, TF over GST control)
ERG
  binding signal: 1.12 fold enrichment (6-mer frequency, TF over GST control)
ELF1
  binding signal: 1.35 fold enrichment (6-mer frequency, TF over GST control)
EHF
  binding signal: 1.29 fold enrichment (6-mer frequency, TF over GST control)
SPI1
  binding signal: 1.29 fold enrichment (6-mer frequency, TF over GST control)
SPIB
  binding signal: 1.31 fold enrichment (6-mer frequency, TF over GST control)
ELK3
  binding signal: 1.43 fold enrichment (6-mer frequency, TF over GST control)

## CTAGTT
FLI1
  binding signal: 1.37 fold enrichment (6-mer frequency, TF over GST control)
ELK1
  binding signal: 1.4 fold enrichment (6-mer frequency, TF over GST control)
GABPA
  binding signal: 1.42 fold enrichment (6-mer frequency, TF over GST control)
ERG
  binding signal: 1.3 fold enrichment (6-mer frequency, TF over GST control)
ELF1
  binding signal: 1.31 fold enrichment (6-mer frequency, TF over GST control)
EHF
  binding signal: 1.23 fold enrichment (6-mer frequency, TF over GST control)
SPI1
  binding signal: 1.34 fold enrichment (6-mer frequency, TF over GST control)
SPIB
  binding signal: 1.48 fold enrichment (6-mer frequency, TF over GST control)
ELK3
  binding signal: 1.21 fold enrichment (6-mer frequency, TF over GST control)

## AATTAA
FLI1
  binding signal: 1.26 fold enrichment (6-mer frequency, TF over GST control)
ELK1
  binding signal: 1.2 fold enrichment (6-mer frequency, TF over GST control)
GABPA
  binding signal: 1.22 fold enrichment (6-mer frequency, TF over GST control)
ERG
  binding signal: 1.26 fold enrichment (6-mer frequency, TF over GST control)
ELF1
  binding signal: 1.27 fold enrichment (6-mer frequency, TF over GST control)
EHF
  binding signal: 1.22 fold enrichment (6-mer frequency, TF over GST control)
SPI1
  binding signal: 1.26 fold enrichment (6-mer frequency, TF over GST control)
SPIB
  binding signal: 1.21 fold enrichment (6-mer frequency, TF over GST control)
ELK3
  binding signal: 1.31 fold enrichment (6-mer frequency, TF over GST control)
